Bioassay records from PubChem BioAssay.
SMARCA2 act: SMARCA2 (BRM) function activators, primary screen, cell-based, luminescence, high throughput. MG213 cells, MMTV-luciferase reporter, dexamethasone, overnight. activation, % at 9.1 µM. 1% of 370,000 active. AID 652017, 2013; in the data active means activation above about 7.8%;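 further: 0% = vehicle wells and 100% = reference activator wells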
DAX1 inh-1: DAX1 (NR0B1) inhibitors, primary screen, cell-based, HEK293, Gal4-DAX1, luciferase luminescence. HEK293 Gal4-DAX1 luciferase reporter. AID 504766, 2011. 0.99% of 340,000 active. Nuclear receptor subfamily 0 group B member 1 (Homo sapiens), P51843. inhibition, % at 6.75 µM;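 active means inhibition above the mean over all tested compounds plus 3 SD, cut at about 4.2% in these data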;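 further: 0% = DAX1-transfected cells with DMSO and 100% = empty-vector control cells with DMSO; inhibition shows as a rise in luminescence from relieved DAX1 repression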
Target sequence (P51843 207-470 limits assumed): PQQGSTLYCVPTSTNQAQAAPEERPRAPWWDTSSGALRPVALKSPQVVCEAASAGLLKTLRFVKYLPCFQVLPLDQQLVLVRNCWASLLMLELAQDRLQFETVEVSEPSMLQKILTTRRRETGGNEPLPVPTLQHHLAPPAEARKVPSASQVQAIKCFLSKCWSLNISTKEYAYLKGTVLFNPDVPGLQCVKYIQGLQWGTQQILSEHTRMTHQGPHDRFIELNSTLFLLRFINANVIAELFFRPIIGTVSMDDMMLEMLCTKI
hcDAF-12 act: H. contortus DAF-12 nuclear receptor activators, primary screen, cell-based, luminescence, HEK293, lit1-tk-luc reporter | 1.4% of 370,000 active | HEK293 hcDAF-12 lit1-tk-luc reporter; 0% DMSO, 100% Δ7-dafachronic acid | activation, % at 6.8 µM;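 active means activation above the mean of all tested compounds plus 3 SD, cut at about 5.5% in these data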;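 further: 100% = response to 3 µM Δ7-dafachronic acid high control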
ssDAF-12 act: S. stercoralis DAF-12 nuclear receptor activators, primary screen, cell-based, luminescence, HEK293, GRIP1 co-expression, lit1-tk-luc; activation, % at 6.8 µM; AID 652126, 2013; 1% of 370,000 active; HEK293 ssDAF-12/GRIP1 lit1-tk-luc reporter; % of 3 µM dafachronic acid response; Nuclear hormone receptor DAF-12 (Strongyloides stercoralis);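 active means activation above the mean over all tested compounds plus 3 SD, cut at about 0.9% in these data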;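 further: 0% = DMSO-only wells and 100% = 3 µM delta7-dafachronic acid wells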
hgDAF12 agonist: H. glycines DAF-12 receptor agonists, primary screen, cell-based, luminescence, HEK293, GAL4 fusion, UAS-luciferase; HEK293 GAL4-hgDAF12 UAS-luciferase reporter, agonist luminescence; normalized to butyrate control; Nuclear hormone receptor DAF-12 (Heterodera glycines), GAL4 fusion; 1.8% of 370,000 active; activation, % at 6.8 µM;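 active means activation above a cutoff set at the mean of all screened compounds plus 3 SD, cut at about 10% in these data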;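 further: 0% = DMSO wells and 100% = sodium butyrate wells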
DAX1 inh-2: DAX1 (NR0B1) inhibitors on StAR promoter, primary screen, cell-based, luminescence, SF-1 (NR5A1), full-length DAX-1 | HEK293T StAR-luciferase reporter, SF-1/DAX-1 repression relief | inhibition, % at 6.8 µM | 1.1% of 370,000 active | AID 652010, 2013;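 active means inhibition above the mean over all tested compounds plus 3 SD, cut at about 3.6% in these data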;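 further: 0% = DAX-1 cells with DMSO and 100% = cells lacking DAX-1 with DMSO; higher inhibition means more luminescence from relief of DAX-1 repression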
DAX1 conf: DAX1 (NR0B1) inhibitors relieving SF-1 repression, confirmation, cell-based, luminescence, HEK293T, full-length DAX-1, SF-1 activated StAR promoter; shares compounds with DAX1 inh-2; inhibition, % at 6.8 µM; HEK293T StAR-promoter luciferase reporter, SF-1/DAX-1 repression; AID 652134, 2013; 87% of 2,400 active;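 active means inhibition above the average of every tested compound plus 3 SD, cut at about 3.8% in these data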;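 further: 0% = DAX-1 cells with DMSO and 100% = no DAX-1 control cells with DMSO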
Target sequence (P51843 whole entry, looked up): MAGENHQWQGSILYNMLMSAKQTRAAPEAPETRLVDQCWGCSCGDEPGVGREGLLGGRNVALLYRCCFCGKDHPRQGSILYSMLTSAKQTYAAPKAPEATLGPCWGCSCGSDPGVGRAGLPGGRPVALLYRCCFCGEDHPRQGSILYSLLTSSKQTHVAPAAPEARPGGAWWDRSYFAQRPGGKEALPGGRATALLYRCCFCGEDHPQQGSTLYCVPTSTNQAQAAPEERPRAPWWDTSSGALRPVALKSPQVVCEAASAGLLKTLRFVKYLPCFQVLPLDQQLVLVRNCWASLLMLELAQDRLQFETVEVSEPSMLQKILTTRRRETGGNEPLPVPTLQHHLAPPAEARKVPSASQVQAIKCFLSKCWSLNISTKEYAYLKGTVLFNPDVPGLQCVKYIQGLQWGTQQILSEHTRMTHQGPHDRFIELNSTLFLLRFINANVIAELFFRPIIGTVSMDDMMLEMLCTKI
SF1 AF2mut Luc: StAR reporter signal changes without DAX1, counter-screen for DAX1 inhibitor project, cell-based, luminescence, AF-2 mutant SF-1, transactivation; shares compounds with DAX1 inh-2; HEK293 StAR-luciferase, SF-1 AF2 mutant; inhibition, % at 6.8 µM; 78% of 2,400 active; AID 652136, 2013;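 active means inhibition above the mean of all tested compounds plus 3 SD, cut at about 3% in these data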;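 further: 0% = DAX-1 transfected cells with DMSO and 100% = cells without DAX-1 with DMSO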
SMARCA2 conf: SMARCA2 (BRM) function activators, confirmation, cell-based, luminescence, triplicate; activation, % at 9.1 µM; 30% of 3,500 active; shares compounds with SMARCA2 act; MG213 cells, MMTV-luciferase with dexamethasone, overnight; MG213 cells expressing E1A, Rb sequestered; DMSO wells 0%, reference activator 100%;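 active means activation above its plate's cutoff, the mean activation of tested wells plus 3 SD, cut at about 7.9% in these data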
VP16 Luc act: GAL4-VP16 luciferase reporter activation, counter-screen for SMARCA2 (BRM) activator project, cell-based, pG5luc, luminescence, high throughput; shares compounds with SMARCA2 act; HEK293 GAL4-VP16 pG5luc reporter; scaled: DMSO wells 0%, SAHA wells 100%; activation, % at 9.1 µM; 41% of 3,500 active;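 active means activation above the solvent-only control well mean plus 3 SD, averaged across control plates, cut at about 5.2% in these data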
LXR ag: LXR agonists, Gal4 luciferase reporter, confirmation, counter-screen for hcDAF-12 agonist project, cell-based, luminescence, HEK293, H. contortus campaign; 3,400 tested, under 10 active; HEK293 Gal4-LXR tk-luc reporter, 24 h; normalized: DMSO 0%, positive control 100%; activation, % at 6.8 µM; shares compounds with hcDAF-12 act;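 active means mean percent activation of the reporter above a cutoff set as the average over tested compounds plus their standard deviation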
hcDAF12 ag: H. contortus DAF-12 receptor agonists, confirmation, cell-based, luminescence, HEK293, lit1-tk-luc, triplicate; AID 743032, 2013; activation, % at 6.8 µM; 61% of 3,400 active; shares compounds with hcDAF-12 act; HEK293 hcDAF-12 lit1-tk-luc reporter; % of Δ7-dafachronic acid response;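 active means mean activation across triplicate tests above the threshold derived from the earlier primary screen, cut at about 5.5% in these data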;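 further: 0% = DMSO only wells and 100% = 3 µM Δ7-dafachronic acid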
hgDAF12 ag: H. glycines DAF-12 receptor agonists, confirmation, cell-based, luminescence, HEK293, GAL4-LBD fusion. 80% of 3,300 active. AID 743050, 2013. activation, % at 6.8 µM. HEK293 GAL4-hgDAF12 luciferase reporter, agonist mode; percent of butyrate response. shares compounds with hgDAF12 agonist;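 active means mean activation over triplicate wells above the hit cutoff derived from the earlier primary screen, cut at about 11% in these data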;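 further: 0% = DMSO low control and 100% = 2 mM sodium butyrate high control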
LXR ag 2: LXR agonists, Gal4 luciferase reporter, confirmation, counter-screen for hgDAF-12 agonist project, cell-based, luminescence, HEK293, H. glycines campaign; shares compounds with hgDAF12 agonist; 24 h; activation, % at 6.8 µM; 3,300 tested, under 10 active;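 active means mean activation of the triplicate above a set limit carried over from the primary screen, none filed active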
* hit, by the source's call; . = no result given. Shown are actives, neighbours in structure and some others; about 4.8% of the full set was active somewhere.

SMILES	SMARCA2 act	DAX1 inh-1	hcDAF-12 act	ssDAF-12 act	hgDAF12 agonist	DAX1 inh-2	DAX1 conf	SF1 AF2mut Luc	LXR ag	hcDAF12 ag	hgDAF12 ag	LXR ag 2	others
CN1CCN(c2ccc(NC(=O)c3ccccc3Br)cc2)CC1	4.2	2.0	4.5	-0.7	5.6	1.1	.	.	.	.	.	.
COc1ccc(-c2nn(-c3ccccc3)cc2N)cc1	0.8	1.6	3.7	0.0	16.2*	5.3*	9.2*	5.8*	.	.	15.6*	0.5
Cc1ccc(NC(=O)CSc2nccn2Cc2ccco2)c(C)c1	10.8*	0.5	7.2*	-0.1	13.6*	6.3*	7.8*	3.2*	0.9	7.0*	13.7*	0.6	SMARCA2 conf=9.9*;VP16 Luc act=6.5*
Nc1cc(-c2ccc(Cl)cc2)nn1-c1ccccc1	-0.3	1.5	1.8	-1.2	9.4	1.4	.	.	.	.	.	.
CC1=C(C(=O)OCc2ccccc2)C(c2ccccc2)NC(=O)N1 (configuration not stated)	-0.4	-0.1	-2.4	-2.0	-0.5	-0.3	.	.	.	.	.	.
O=C(O)CCCNC(=O)CCn1nnc2ccccc2c1=O	-0.7	2.5	-0.6	-1.7	0.4	0.7	.	.	.	.	.	.
CC1C2CC(C/C2=N/NC(=O)c2cccs2)C1(C)C (configuration not stated)	3.0	2.9	2.9	0.0	13.5*	5.0*	1.0	0.8	.	.	-0.1	0.0
CC1CCC(NC(=O)c2cc3c(s2)CCCC3)CC1 (configuration not stated)	4.8	1.9	2.0	-0.2	14.5*	6.1*	6.7*	4.5*	.	.	12.1*	0.4
Cn1ccnc1SCC(=O)N1CCc2ccccc21	8.2*	2.3	2.5	-0.4	19.8*	5.5*	7.1*	5.6*	.	.	9.0	0.5	SMARCA2 conf=10.7*;VP16 Luc act=8.7*
CCN(CC)c1ccc2cc(C(=O)NCc3ccc(F)cc3)c(=N)oc2c1	2.6	2.6	0.9	-0.6	-0.7	-0.3	.	.	.	.	.	.
COCCOCCn1c(/C=C/c2ccccc2)nc2ccccc21	1.2	4.1	3.1	0.2	13.2*	6.2*	13.7*	6.8*	.	.	14.9*	0.8
CC(=O)Nc1ccc(/C=N/NC(=O)CNC(=O)c2ccccc2)cc1	-2.7	0.6	-0.5	-1.8	-4.5	0.1	.	.	.	.	.	.
CCOc1ccc(NC(=O)c2csc3c2CCCC3)cc1	3.6	0.7	5.6*	0.0	18.1*	7.1*	11.8*	7.7*	.	.	16.4*	0.7
Cc1ccc(Nc2nc(C(=O)NCC3CCCO3)cs2)cc1 (configuration not stated)	1.5	0.0	-2.1	-0.5	1.1	0.1	.	.	.	.	.	.
O=C(Nc1ccccc1C(=O)NCc1ccccc1)C1=CSCCO1	11.7*	1.3	-0.6	-1.5	-0.2	-0.1	.	.	.	.	.	.	SMARCA2 conf=-1.8;VP16 Luc act=0.7
O=C(Nc1nnc(C(F)(F)F)s1)C1COc2ccccc2O1 (configuration not stated)	-2.3	0.5	0.1	-1.1	2.3	0.1	.	.	.	.	.	.
Cc1ccccc1N=CC1=C(O)c2ccccc2C1=O	0.9	-2.5	15.1*	2.1*	11.2*	5.5*	5.8*	-1.3	0.9	8.3*	.	.
COc1ccc(/C=C/c2nc3ccccc3n2Cc2ccc(OC)c(OC)c2)cc1	4.8	-0.3	7.7*	0.9*	26.8*	5.9*	19.4*	6.8*	1.4	8.6*	15.1*	0.9
O=C(Nc1cccc(F)c1)c1ccc(-n2cncn2)c2ccoc12	11.7*	.	9.4*	0.2	17.3*	9.0*	15.7*	5.4*	1.9	9.5*	17.5*	1.0	SMARCA2 conf=8.2*;VP16 Luc act=8.7*
COc1ccc(N2C(=O)c3ccccc3NC2(C)C)cc1	4.2	0.3	3.4	-0.5	28.5*	7.6*	2.9	1.2	.	.	9.0	0.2
CCCNc1nc2c(c(=O)[nH]c(=O)n2C)n1CCc1ccccc1	1.3	0.2	2.3	-0.9	-0.2	0.7	.	.	.	.	.	.
